Experiment [1] deals with P. falciparum NF54-pfs16-GFP early (I-III) stage gametocytes. The experiment in a line: relative % inhibition of viable gametocyte number; higher = more gametocytocidal. Particulars: stage: early (I-III) gametocyte, incubation 72 h. The method, boiled down:
(§1)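 In 384-well poly-D-lysine imaging plates, NF54 pfs16-GFP gametocytes (magnet-isolated, early I/IIa on day 2 or late on day 8; 10% parasitaemia, 0.1% haematocrit) received compound in duplicate at 5 or 0.5 µM. Plates stood 72 h at 37°C in 5% CO2 and 5% O2, then overnight with MitoTracker Red before confocal imaging, where elongated GFP objects with MitoTracker signal above cut-off counted as viable. Relative inhibition was calculated against vehicle and positive-control wells on the same plate.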

In experiment [2] the test system is P. falciparum NF54-pfs16-GFP late (IV-V) stage gametocytes. The experiment is described as above. Particulars: stage: late (IV-V) gametocyte, incubation 72 h. The method, boiled down:
as §1

The structures appear in SMILES notation.

Consider `CN(N=O)C1=C(NC2CCCCC2)C(=O)c2ccccc2C1=O`, for which the relative % inhibition amounted to 34.8% in experiment [1] (0.5 µM), 10.4% in experiment [1] (5 µM), 20.6% in experiment [2] (0.5 µM) and 38.1% in experiment [2] (5 µM).
The like results for `Oc1ccc(Br)cc1CN1CCN(Cc2cccc(F)c2)CC1` were, in that order, -1.27%, 63.9%, 50.4% and 95.9%.
Consider `Oc1ccc(Br)cc1CN1CCN(Cc2ccc(Cl)cc2)CC1`, for which the relative % inhibition was 12.1% in experiment [1] (0.5 µM), 88.4% in experiment [1] (5 µM), 26.8% in experiment [2] (0.5 µM) and 31% in experiment [2] (5 µM).
Consider `C=CC12CCN(CC1)C(C(O)c1ccnc3ccc(OC)cc13)C2` (stereo not drawn), for which the relative % inhibition was found to be 91.6% in experiment [1] (0.5 µM), 75.8% in experiment [1] (5 µM), 37.9% in experiment [2] (0.5 µM) and 36.1% in experiment [2] (5 µM).
For `COc1cc(CNCCc2ccc(Cl)cc2)cc(OC)c1O`, the relative % inhibition is 9.61% in experiment [1] (0.5 µM), 87.4% in experiment [1] (5 µM), -10.8% in experiment [2] (0.5 µM) and 3.51% in experiment [2] (5 µM).
Consider `CCCCCCc1cc(O)c2c3c(c(=O)oc2c1)CCC(C)C3` (stereo not drawn), for which the relative % inhibition in experiment [1] (0.5 µM) is -14.4%; in experiment [1] (5 µM), 86.1%; in experiment [2] (0.5 µM) it was 69.5%; in experiment [2] (5 µM), 98.9%.
The like results for `CCOc1cc(CNC(C)C(O)c2ccccc2)cc(Cl)c1OCC` (stereo not drawn) were, in that order, -15.8%, -1.9%, 32.7% and 74.4%.
Regarding `CCOc1c(Cl)cc(CNC(C)C(O)c2ccccc2)cc1OC` (stereo not drawn), the relative % inhibition in experiment [1] (0.5 µM) was -16.9%; in experiment [1] (5 µM) it was 71.9%; in experiment [2] (0.5 µM) it was -0.71%; in experiment [2] (5 µM), 31.3%.
The like results for `CCCc1cc(O)c2c3c(c(=O)oc2c1)CN(C)CC3` were, in that order, 38.5%, 91.6%, 38.3% and 49.1%.
In the same order, the values of `O=C(CCc1ccco1)NC1CCN(CC2(c3ccc(Cl)cc3)CCC2)CC1` are -4.87%, 91.7%, 21.7% and 82.2%.
The like results for `Oc1ccc(C(=C(Cl)Cl)c2ccc(O)cc2)cc1` were, in that order, -6.22%, 29.1%, -1.73% and -7.57%.
Regarding `COc1ccc(CN2CCN(Cc3ccccc3)CC2)c(O)c1`, the relative % inhibition is -13.8% in experiment [1] (0.5 µM), -3.4% in experiment [1] (5 µM), 12.2% in experiment [2] (0.5 µM) and 7.95% in experiment [2] (5 µM).

These data come from the supplement of paper PMC3842684.
